Measured values as given in PubChem BioAssay AID1159580 (chemical genetic matrix, 2015).
The whole screen tested about 5,500 compounds, of which about 2,000 (36%) were called active. Roughly 18% stayed inconclusive and do not appear here. Cut-off read from the data, not from the text of the source: active = normalized growth mostly below about 0.91 (no sharp cut-off); inconclusive = no clear call, values can overlap the other calls; inactive = mostly above about 0.92. Some of the results follow.

Assay: chemical genetic growth profiling, strain panel (AID 1159580);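 note: tested at 20 µM; growth read once vehicle control cultures reached saturation at 30 °C; 1 = growth at the plate median or of vehicle wells; lower values mean less growth of the strain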
Settings: S. cerevisiae deletion strains, growth OD
[1] = locus YAL013W, strain DEP1, stronger effect = lower value
[2] = locus YAL040C, strain CLN3, stronger effect = lower value
[3] = locus YCL061C, strain MRC1 (second series), stronger effect = lower value
[4] = locus YDR363W, strain ESC2, stronger effect = lower value
[5] = locus YER002W, strain NOP16, stronger effect = lower value
[6] = locus YMR263W, strain SAP30, stronger effect = lower value
[7] = locus YNL153C, strain GIM3, stronger effect = lower value
[8] = locus YNL175C, strain NOP13, stronger effect = lower value
[9] = locus YNL197C, strain WHI3, stronger effect = lower value
[10] = locus YNL224C, strain SQS1, stronger effect = lower value
[11] = locus YOR083W, strain WHI5 (second series), stronger effect = lower value

Measured: normalized growth

CC(N)c1cccc(Cl)c1Cl (centres undefined)
inactive: [1] 1.01 | [2] 0.969 | [3] 1 | locus YDR150W, strain NUM1, stronger effect = lower value 0.996 | [4] 1.08 | [5] 1.01 | locus YGR078C, strain PAC10, stronger effect = lower value 0.981 | locus YJR075W, strain HOC1, stronger effect = lower value 1.02 | [6] 1 | locus YNL128W, strain TEP1, stronger effect = lower value 1.01 | [7] 0.972 | [8] 0.981 | [9] 0.953 | [10] 1.01 | [11] 1.01 | locus YPL055C, strain LGE1, stronger effect = lower value 1.07

O=C(O)/C=C/C(O)c1ccc(Cl)cc1 (centres undefined)
inactive: [1] 0.986 | [2] 1.07 | [3] 0.982 | [4] 1.02 | [5] 1 | [6] 0.983 | locus YMR307W, strain GAS1, stronger effect = lower value 1.03 | [7] 0.997 | [8] 0.997 | [9] 0.986 | [10] 0.98 | [11] 0.998 | locus YPL241C, strain CIN2, stronger effect = lower value 0.985
